High-throughput results as filed in PubChem.
The list is not random: actives were taken first. Their share in the collection is about 4.7%.
TRHR PAM: allosteric enhancers of human TRH receptor; 360,000 compounds, 0.66% hits; enhancement, % at 2 µM; AID 493056; TRHR cells, fluo-8 calcium fluorescence, EC20 TRH enhancement; in the data active = enhancement above about 30%
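TRHR-expressing cells loaded with fluo-8 calcium dye were read kinetically (ex 480/em 530) during compound addition, then stimulated with an EC20 of TRH (10 nM final). Enhancement of the Gq-mediated intracellular calcium response was scored.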
D1 agonist: human D1 receptor agonism | P21728 | HEK293 T-REx D1 cells, calcium flux, agonist mode | activation, % at 2 µM | 360,000 compounds, 1% hits | AID 504660
Target sequence (P21728 whole entry, looked up): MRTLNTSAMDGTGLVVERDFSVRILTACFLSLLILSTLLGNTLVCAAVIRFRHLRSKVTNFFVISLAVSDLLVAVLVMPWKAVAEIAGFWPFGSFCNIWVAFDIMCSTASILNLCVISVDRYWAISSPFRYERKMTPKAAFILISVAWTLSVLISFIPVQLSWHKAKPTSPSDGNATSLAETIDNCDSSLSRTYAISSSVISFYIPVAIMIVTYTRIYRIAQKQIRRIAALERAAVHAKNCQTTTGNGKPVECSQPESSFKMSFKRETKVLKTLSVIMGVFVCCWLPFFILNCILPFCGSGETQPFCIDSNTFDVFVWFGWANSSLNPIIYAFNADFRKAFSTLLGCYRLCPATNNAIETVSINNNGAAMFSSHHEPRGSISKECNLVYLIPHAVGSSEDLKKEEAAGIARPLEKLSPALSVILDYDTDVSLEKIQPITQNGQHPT
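Inducible HEK293 T-REx D1 cells, force-coupled to calcium signalling, were plated at 4000 cells/well with tetracycline and held overnight at 30 C. After no-wash calcium dye loading, compound-evoked calcium rise over 180 s flagged agonists.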
D1 PAM: enhances dopamine response at the human D1 receptor. 360,000 compounds, 0.036% hits. potentiation, % at 10 µM. HEK293 TREx D1 cells, calcium flux, dopamine EC20 potentiation; in the data active = potentiation above about 30%
D1 antagonist: blocks dopamine activation of the human D1 receptor. P21728. 360,000 compounds, 3.2% hits. activity change, negative = inhibition, % at 10 µM. HEK293 TREx D1 cells, calcium flux, dopamine EC80; hits give low values; in the data active = activity change below about -30%
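Calcium flux readout: force-coupled, inducible Hek293 Trex D1 line, cells induced overnight at 30 C with tetracycline, dye-loaded 30–90 min at RT. Antagonism scored against EC80 dopamine challenge given 180 s after compound.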
TRHR ag: TRH receptor (human) agonism; TRHR cells, calcium flux fluo-8, FDSS agonist mode; activation, % at 2 µM; 360,000 compounds, 0.18% hits; AID 493084
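Agonist-mode FDSS calcium read (Ex 480/Em 530, 1 s cycles) in 1536-well TRHR cells with fluo-8 dye, after 10-cycle baseline and 23 nL compound addition; TRH at EC20 (10 nM final) added afterwards for the enhancer phase.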
Numbers stand for hits; 0 = inactive; - = not tested or not shown; ! = not active in a repeat. Rule as the data show it, unless noted: active = activation above about 30%; inactive = the rest.

SMILES | TRHR PAM | D1 agonist | D1 PAM | D1 antagonist | TRHR ag
COc1ccc(Oc2ccc(N/C=C3/CCCC3=O)cc2)cc1 | 0 | 0 | 0 | -31 | 0
CCOC(=O)c1c(-c2ccc(C)cc2)csc1NC(=O)/C(C#N)=C/c1ccc(O)c(OC)c1 | 0 | 111 | 0 | 0 | 0
Cn1cc(CN2CCN(c3ccc(Cl)cn3)CC2)c(-c2ccccc2F)n1 | 0 | 0 | 0 | 0 | 0
COc1cc(C(=O)NCCOc2ccccc2)c(Br)c(OC)c1OC | 0 | 0 | 0 | 0 | 0
O=c1c2c(nc3nc(NCc4ccccc4Cl)[nH]n13)CCC2 | 0 | 0 | 0 | -36 | 0
CC(=O)Nc1ccc(-c2ccccc2)s1 | 0 | 0 | 0 | 0 | 0
Cc1ccc(CN(CC(=O)NC2CCCC2)C(=O)c2csnn2)cc1 | 0 | 0 | 0 | 0 | 0
CCOCc1c(C(=O)NCc2ccccc2CN2CCCC2)oc2ccccc12 | 0 | 0 | 0 | -30.4 | 0
Cc1nn(-c2ccccc2)c2c1N(CCCC(=O)NCc1ccccc1)C(=O)CS2 | 0 | 0 | 0 | 0 | 0
CCOC(=O)C1CCN(C(=O)Cc2c(C(=O)O)n(CC)c3ccccc23)CC1 | 0 | 0 | 0 | -86.7 | 0
Cc1nc2ccc(NC(=O)c3sccc3C)cc2s1 | 0 | 0 | 0 | -38.9 | 0
CN(C)CC/C=C1\c2cc(F)ccc2CSc2ccccc21 | 0 | 0 | 0 | -92.7 | 0
O=C(Cn1c(=O)n(-c2ccccc2)c(=O)c2c3c(sc21)CCCC3)Nc1ccc(F)cc1F | 0 | 0 | 0 | 0 | 0
Cc1c(O)ccc(NS(=O)(=O)c2ccccc2)c1C | 0 | 0 | 0 | -36 | 0
CCCNC(=O)c1nnsc1S(=O)c1ccc(Cl)cc1 (stereo not given) | 0 | 0 | 0 | 0 | 0
COc1ccc(C2(CCN=Cc3ccc(N(C)C)cc3)CCOC(C)(C)C2)cc1 (stereo not given) | 0 | 0 | 0 | -78 | 0
COc1cc(CNCCO)cc(Cl)c1OCc1ccc(Cl)cc1Cl | 0 | 154 | 0 | 0 | 0
Cc1ccccc1OCC(=O)N/N=C1\SCC(=O)N1Cc1ccccc1 | 0 | 0 | 0 | -43.1 | 0
Cc1ccc(OCCn2c(C3CC(=O)N(Cc4ccc(F)cc4)C3)nc3ccccc32)c(C)c1 (stereo not given) | 0 | 0 | 0 | 0 | 0
Cc1ccc(S(=O)(=O)N2CCCCC2)cc1NC(=O)CSc1nccn1C | 0 | 0 | 0 | 0 | 0
COc1cccc(CNC(=O)C(=O)Nc2ccc3nc4n(c(=O)c3c2)CCCCC4)c1 | 0 | 0 | 0 | -40 | 0
CCC(=O)N1c2ccc(S(=O)(=O)NCCc3ccc(C)cc3)cc2CC1C (stereo not given) | 0 | 0 | 0 | 0 | 0
COc1cccc(OC)c1C(=O)Nc1cccc(-n2cnnn2)c1 | 0 | 0 | 0 | -35 | 0
COc1cc(/C=C(\C#N)C(=O)Nc2ccc3c(c2)OCCO3)ccc1O | 0 | 41 | 0 | 0 | 0
COCCN1CCN(Cc2cn(C)nc2-c2cccc(Cl)c2)CC1 | 0 | 0 | 0 | 0 | 0
SMILES | TRHR PAM | D1 agonist | D1 PAM | D1 antagonist | TRHR ag
S=C(NC1CCCCC1)N1CCN(c2ncccn2)CC1 | 0 | 0 | 0 | 0 | 0
COc1ccc(Nc2nc(N3CCCC3)c3ccccc3n2)cc1 | 0 | 0 | 0 | -51.3 | 0
CC(=O)Nc1ccc(S(=O)(=O)N(C)CC(=O)NC2=NCCS2)cc1 | 0 | 0 | 0 | -31.1 | 0
Cc1ccsc1/C=C/c1n[nH]c(=O)c(C#N)c1C | 0 | 0 | 0 | -32.8 | 0
Cc1c(NC(=O)c2cc([N+](=O)[O-])ccc2N2CCOCC2)cccc1-c1nc2ccccc2o1 | 0 | 0 | 0 | 0 | 0
CCC(=O)c1ccc(OCC(=O)NC2CCCC2)cc1 | 0 | 0 | 0 | 0 | 0
Clc1ccc(OCCN2CCCCC2)c(Cl)c1 | 0 | 0 | 0 | 0 | 0
COC(=O)C1=C(C)NC(c2c(O)ccc3ccccc23)C(C(=O)OC)=C1C (stereo not given) | 0 | 0 | 0 | 0 | 0
N#CN1CCC(NS(=O)(=O)c2cccc(C(F)(F)F)c2)CC1 | 0 | 0 | 0 | 0 | 0
Cc1cc(C)cc(NC(=S)N2CCC(N(C)CC3CCCO3)CC2)c1 (stereo not given) | 0 | 0 | 0 | 0 | 0
CCOC(=O)c1c(C)oc2nc(C)nc(NCCCN3CCN(c4ccccc4)CC3)c12 | 0 | 0 | 0 | 0 | 0
